# Compound activity deposited in PubChem by National Center for Advancing Translational Sciences (NCATS).
# Hits are enriched below; roughly 14% of the tested compounds scored in any of these assays.
# FBPA Giardia inh: qHTS Assay for Inhibitors of Fructose-1,6-bisphosphate Aldolase from Giardia Lamblia | Potency, µM (highest dose often 59.6 µM), most hits filed as inhibitors | 0.71% of 290,000 active | purified Giardia FBPA | AID 2451, 2010 | A8B2U2; also: nearly all actives have a fitted effect of over 55% in size
# Target sequence (A8B2U2 whole entry, looked up): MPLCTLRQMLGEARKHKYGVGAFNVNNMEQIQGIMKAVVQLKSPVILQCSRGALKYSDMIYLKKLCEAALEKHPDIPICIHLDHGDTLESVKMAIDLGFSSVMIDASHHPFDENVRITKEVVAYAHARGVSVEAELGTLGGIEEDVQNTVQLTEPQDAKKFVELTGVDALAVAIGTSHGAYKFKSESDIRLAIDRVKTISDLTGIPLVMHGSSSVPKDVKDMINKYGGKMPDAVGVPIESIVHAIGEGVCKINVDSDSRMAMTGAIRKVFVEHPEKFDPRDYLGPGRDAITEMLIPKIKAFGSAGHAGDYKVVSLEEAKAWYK
#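 Giardia FBPA (40 nM reagent) was preincubated 10 min at RT with compound (up to 57.5 uM final), then substrate plus GAPDH/TPI/NAD/arsenate coupling system with diaphorase/resazurin was added; resorufin fluorescence (525/598 nm) was read after 20 min.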
# HCMV inh: qHTS Assay for inhibitors of the human cytomegalovirus (HCMV). 4.5% of 410,000 active. activity change, negative = inhibition, % at 57.5 µM. HFF cells, HCMV-luciferase reporter, 72 h; active compounds read low. AID 1259415, 2018; in the data active = activity change below about -60%; inconclusive = no clear call, values can overlap the other calls; inactive = above about -39%
#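 Human foreskin fibroblasts infected with luciferase-reporter HCMV at MOI 1 PFU/cell, compounds at two doses. Luciferase measured 72 h post infection; normalized to buffer-only basal and Salinomycin (10uM) controls.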
# Pf growth 96h: Primary qHTS for delayed death inhibitors of the malarial parasite plastid, 96 hour incubation | 6.9% of 320,000 active | P. falciparum luciferase reporter growth, 96 h | Potency, µM (titrated, usually from 28.7 µM), most hits filed as inhibitors | AID 504834, 2011
#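 Delayed-death screen, second-generation endpoint: infected erythrocytes, 2% hematocrit, 0.05% parasitemia final; 96 hours at 37 C, 5% CO2; luciferase detection reagent; luminescence decrease equals reduced growth.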
# Sm TGR block: qHTS Assay for the Inhibitors of Schistosoma Mansoni Peroxiredoxins; purified TGR, DTNB reduction, TNB absorbance 405 nm; Potency, µM (doses to about 114 µM), hits mostly inhibitors; 3% of 360,000 active; AID 485364, 2010; also: nearly all actives have a fitted effect of over 60% in size
#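 First, TGR (20 nM dispensed) and NADPH were mixed with compound. Second, a 15 min room-temperature incubation followed. Third, further NADPH and then DTNB were added to start the reaction. Finally, TNB absorbance was monitored kinetically.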
# Pf growth 48h: Primary qHTS for delayed death inhibitors of the malarial parasite plastid, 48 hour incubation. P. falciparum luciferase growth in erythrocytes, 48 h. Potency, µM (titrated, usually from 28.7 µM), hits mostly inhibitors. 5.9% of 310,000 active. AID 504832, 2011
#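 Luminescence readout; reporter = integrated firefly luciferase in P. falciparum. RBC culture at 2% hematocrit, 0.1% parasitemia final, 37 C/5% CO2; decreased signal taken as growth inhibition.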
# Numbers stand for hits; n = inactive; u = inconclusive; x = not tested or not shown; [ ] = remark or other dose. Unless noted, calls follow the shape of the dose curve; as a rule, active = well fitted curve in the direction sought with a large enough effect; inconclusive = small, poorly fitted or top-dose-only effect, or another doubt; inactive = no such curve, though single readings can be large; an effect the other way counts as inactive or inconclusive.
SMILES,FBPA Giardia inh,HCMV inh,Pf growth 96h,Sm TGR block,Pf growth 48h
Cc1ccccc1-c1noc(CCC(=O)NC2CCCCC2)n1,n,n,10µM,n,n
COc1ccc([N+](=O)[O-])cc1NC(=O)C(C)OC(=O)c1ccccc1C(=O)c1ccc(Cl)cc1 (stereo not drawn),n,-65.2,u,n,u
Cc1c(CN(C)C)c2c(n1Cc1ccccc1)C(=O)c1ccc(Br)cc1-2,n,n,2.3µM,n,x
COc1cc(-c2nc3ccc(C)cn3c2Nc2ccc3c(c2)OCCO3)ccc1O,n,n,13.1µM,n,11.7µM
CCOC1=C2[C@H](c3ccc(CC)cc3)N(S(=O)(=O)c3ccc(C)cc3)C[C@H]2C(C#N)(C#N)C(C#N)(C#N)C1,x,-74.0,x,x,x
CC(=O)N1CCC2(CC1)C/C(=N\NC(=S)Nc1ccccc1F)c1cc(O)ccc1O2,n,-82,n,n,n
CCC(=O)c1c(O)cc(O)cc1O,n,x,u,x,n
Oc1ccc(-c2nc3cnccn3c2Nc2ccc3c(c2)OCCO3)cc1,n,n,n,n,x
COCCNc1oc(/C=C/c2cccc(OC)c2)nc1S(=O)(=O)c1ccccc1,x,n,x,x,x
S=C(NN=C(c1ccccc1)c1ccccn1)N(Cc1ccccn1)Cc1ccccn1,x,-97,x,x,x
O=C(NCCc1csc(-c2ccc(F)cc2)n1)c1c(F)cccc1Cl,x,n,x,n,x
Cc1ccc(-c2nc(CCNC(=O)c3ccco3)cs2)cc1,x,n,u,n,u
O=C(CN1C(=O)NC(c2ccccc2)(c2ccccc2)C1=O)c1c[nH]c2ccccc12,n,x,n,x,11.7µM
CCOC(=O)c1c(C)n(C)c2ccc(OCC(O)CN(CC)CC)cc12 (stereo not drawn),n,n,5.9µM,n,x
COc1ccc2nc3cc(Cl)ccc3c(Nc3cc(C(C)C)c(O)cc3C)c2c1,n,u,0.066µM,n,0.021µM
OC[C@@H]1CN(Cc2ccc3c(c2)OCO3)C[C@H](n2cnc3c(N4CCN(c5ccccc5)CC4)ncnc32)O1,x,n,x,x,x
CCOc1ccccc1NC(=O)CN1C(=O)CC(c2ccco2)Sc2ccccc21 (stereo not drawn),x,-87,x,n,x
O=C(NC1CC1)c1cc2cc3ccccc3nc2s1,n,n,13µM,n,n
O=C(Cc1ccccn1)c1ccc(Cl)cc1,x,-68,u,n,u
COC(=O)c1cc(CN2CCN(c3ccccc3)CC2)ccc1O,n,n,u,n,n
Cc1cccc(CN2C(=O)CN=C(c3ccccc3)c3ccccc32)c1,x,u,x,n,x
CCC1Sc2ccc(S(=O)(=O)CCC(=O)NCc3ccco3)cc2NC1=O (stereo not drawn),n,n,n,32µM,n
COc1cc2nc(=S)n3[nH]c(CCn4nc(C)cc4C)nc3c2cc1OC,u,n,n,n,2.9µM
COc1ccc(/C=C2\N=C(C)OC2=O)cc1[N+](=O)[O-],n,n,u,10µM,n
Cc1c(/C=N/NC(=O)CNc2ccccc2)c2ccccn2c1C(=O)c1ccncc1,n,n,u,n,u
SMILES,FBPA Giardia inh,HCMV inh,Pf growth 96h,Sm TGR block,Pf growth 48h
CCSC1=N/C(=C/c2ccsc2)C(=O)N1c1ccccc1,n,n,7.4µM,n,n
O=C(COc1cccc2ccccc12)NNC(=O)Nc1ccccc1,n,n,u,n,n
COc1cc(S(=O)(=O)N2CCCCC2)ccc1NC(=O)c1ccc(F)cc1,n,n,10µM,n,n
COc1ccc(-n2nnnc2/C=C\Nc2ccccc2C(=O)c2ccccc2)cc1,n,n,8.28µM,n,u
CCN(CC(=O)N1CCCCCC1)S(=O)(=O)c1ccc(C)cc1,n,n,7.4µM,n,n
CC(C)C[C@H](NC(=O)c1[nH]cnc1C(=O)N[C@H](C)c1ccccc1)C(=O)OC(C)(C)C,u,u,u,n,u
Cc1cc(Br)ccc1NCc1ccccn1,u,n,n,n,n
OC(CNCc1ccccc1)(c1ccccc1)c1ccccc1,n,n,8.3µM,n,13µM
CSc1ccccc1C(=O)OCC(=O)Nc1cccnc1Cl,x,n,x,x,x
Cc1ccc(C(=O)N2CCN(c3ccc(F)cc3)CC2)cc1S(=O)(=O)N1CCCCC1,x,-84,9.3µM,n,u
COc1ccc(C(=O)Nc2nnc(-c3ccco3)s2)cc1,n,n,n,n,x
CCOc1ccc(C2SCC(=O)Nc3c2c(=O)[nH]n3C2CCCCCC2)cc1 (stereo not drawn),n,n,u,n,n
COc1ccc(S(=O)(=O)N2CCOCC2)cc1NC(=O)c1ccc(OC(F)F)cc1,x,n,n,n,u
CCOC(=O)C1(Cc2ccccc2C)CCCN(S(=O)(=O)c2cccnc2)C1 (stereo not drawn),n,-93,10µM,n,9.3µM
COc1ccc(OC2CCN(S(=O)(=O)c3ccc(C(C)=O)cc3)CC2)cc1,n,-63,n,n,u
COc1ccc(S(=O)(=O)N2CCOCC2)cc1NC(=O)c1ccc(-n2nc(C)cc2C)cc1,n,n,u,n,10µM
C=CC[C@@H]1C=C[C@@H](O/N=C\[C@@H](OC)[C@H](C)/C=C\CC(=O)OC)[C@@H](CO)O1,n[12.9 µM],x,x,x,x
Cn1c(=O)c2[nH]c(CCCCCCCCc3nc4ccccc4[nH]3)nc2n(C)c1=O,x,-91,x,x,x
Cc1cc(=O)n2nc(N3CCC(C(=O)NC(C)c4ccccc4)CC3)sc2n1 (stereo not drawn),n,n,x,n,n
CCc1ccc(NC(=O)CC2C(=O)OCCN2CC)cc1 (stereo not drawn),x,n,x,14µM,x
Cc1ccc(-n2c(COCC(=O)O)nc3cccnc32)cc1,x,n,x,n,x
CCOC1=C2[C@H](c3ccccc3)N(S(=O)(=O)c3ccc(C)cc3)[C@H](C(C)C)[C@H]2C(C#N)(C#N)C(C#N)(C#N)C1,x,-76.4,x,x,x
COc1nnc(OC)c2ccccc12,n,u,0.47µM,n,n
COCOc1ccc(C=O)cc1OCOC,x,n,x,x,x
CCN1CCN(c2ccc(S(=O)(=O)N3CCCCC3)cc2NC(=O)Cc2c(F)cccc2Cl)CC1,x,n,13µM,n,u
Cc1ccc(C)c(S(=O)(=O)NCC(c2ccco2)N2CCc3ccccc3C2)c1 (stereo not drawn),x,u,u,n,u
